Laboratory results: ChEMBL document CHEMBL3988442, “University of Dundee, Small-Polar-MMV Screening Library” (2021)
In all, about 48,000 compounds went through this assay and about 13,000 (27%) showed an effect of 50% or more. Some of the results follow.

Tested on: Wolbachia pipientis
Test: Anti-Wolbachia Cell-Based Screen
Type: functional
Set-up: scale not given: in the data most compounds retested in dose-response had high values
Conditions: 5 µM

Structure (SMILES) | Percent Effect [%]
NC(=O)c1csc(N2C[C@@H](CN3CCCCC3)[C@@H](CO)C2)n1 | 104.1
COCCCC(=O)Nc1cc(Cl)c(Cl)cn1 | -20.73
Cc1ccccc1C(C)(C)CNC(=O)CN(C)c1cnccn1 | 6.052
CCN1CCC(NC(=O)CN2CCCC2Cn2cncn2)CC1 (configuration not stated) | 1.475
N#Cc1cc(NC(=O)c2cc[nH]n2)ccc1N1CCC(O)CC1 | -7.892
FC(F)(F)c1ccc2nc([C@H]3CCN(C4CCOCC4)C3)[nH]c2c1 | -2.136
Cc1cnc(-c2nc(-c3cccc(CN4CCOCC4)c3)no2)cn1 | 4.673
Fc1ccc2c(c1)nc1n2[C@@H](CNCc2nccs2)COC1 | -7.093
Cc1csc2ncc(-c3ccnc(NC4CCOCC4)n3)c(=O)n12 | 88.01
Cc1cnn(CC(C)NCc2ccc(OCc3ccncc3)cc2)c1 (configuration not stated) | 2.463
CS(=O)(=O)NC[C@H]1OC[C@H]2CN(Cc3ccsc3)CC[C@H]21.O=C(O)C(F)(F)F | 114.3
CC[C@@H](c1ccccc1)n1c(CN)n[nH]c1=O | 112.8
CN(C)c1ccc(-c2ccnc3c2ccn3C)nn1 | -43.13
Cc1cnc(N2CC[C@@H]3O[C@H](COCc4ccccn4)CC[C@@H]32)nc1.O=C(O)C(F)(F)F.O=C(O)C(F)(F)F | -4.87
CCc1ocnc1C(=O)N1CCC2(CCCN(CC(C)(C)C)C2=O)C1 (configuration not stated) | 100.3
CCN(Cc1ccccc1)C(=O)CCN1CC(O)C1 | 89.96
CC(C)COC(C)C(=O)N1CCC(C)CC1 (configuration not stated) | -15.15
O=C(CCSc1ccc(F)cc1)NS(=O)(=O)c1ccc2c(c1)OCCO2 | 5.18
CN1CCN(C)C2(CCN(C(=O)CC(F)(F)F)CC2)C1=O | 104
CC1CN(Cc2ccccc2Cn2cccn2)CCN1C (configuration not stated) | -6.674
Cc1nc(NC(=O)NC2CC(=O)N(C)C2)nn1C(C)C (configuration not stated) | -15.27
O=C1N(CC2CC2)CCCC1(O)CN1CCc2[nH]ncc2C1 (configuration not stated) | -6.967
CS(=O)(=O)NCC(=O)N[C@H]1CN(CC2CC2)C[C@@H]1c1ccccc1 | 5.176

Structure (SMILES) | Percent Effect [%]
CCN(CC)Cc1ccc(C(=O)N2CCN(CC(C)O)CC2)cc1 (configuration not stated) | -1.675
OCCN1CCC(c2csc(Nc3cnccn3)n2)CC1 | 83.21
CC(C)c1noc(CNc2ccccc2CC(=O)N(C)C)n1 | 6.812
Cc1cccc(C(=O)N2CCCN(CCc3scnc3C)CC2)c1 | -3.968
O=C(NC(c1ccc(Cl)cc1)C(F)(F)F)c1nc(=O)[nH][nH]1 (configuration not stated) | -8.616
CCNC(=O)[C@@H]1C[C@H](N)CN1Cc1ccc(Sc2ccc(C)cc2)o1 | 11.39
COc1ccccc1[C@@H]1CN(Cc2ccc3nsnc3c2)C[C@H]1C(=O)O | -7.505
CCn1nc(C)c(C(=O)N2C[C@@H](CN(C)CCOC)[C@@H](CO)C2)c1C | 114
CCCn1ncc(-c2ccnc(NC3CC(C)(C)NC(C)(C)C3)n2)c1C | 10.1
NC(=O)c1ccc(NC(=O)N2CCN(c3cccs3)CC2)c(F)c1 | -5.895
NC(=O)C1CCN(C(=O)Cc2ccc(Cl)c(Cl)c2)CC1 | -1.39
CCOCCCNC(=O)NCc1c(C)nn(C)c1C | 102.2
COCCN1C(=O)CC[C@@H]2[C@H]1CCN2C(=O)N(C)C | 4.27
CNC(=O)c1nc2c(s1)CCN(C(=O)c1cccc(OC)c1)CC2 | -8.352
O=C(O)[C@@H]1CN(Cc2cnc(C3CCCCC3)nc2)C[C@H]1C1CC1 | 0.2506
Cc1cncc(C2CCCN2CC(N)=O)n1 (configuration not stated) | 143.4
CC(C)c1noc(CCNC(=O)C2COc3ccccc3C2)n1 (configuration not stated) | -14.38
CC(C)OCCSc1nnnn1C1CCOCC1 | -9.456
O=C1CCC2(CCN(S(=O)(=O)c3ccccc3)CC2)N1CC1CC1 | -5.701
Cc1ccccc1SC1CCN(C(=O)C2CNCC(=O)N2)CC1 (configuration not stated) | -16.36
CN(C)Cc1nc(C(C)(C)NC(=O)c2nc3ccccc3s2)no1 | 8.405
O=C(O)c1nc(SCc2ccc(F)cc2)ncc1Br | 202.4
Cc1cccc(C(=O)N2CCn3c(CN4CCN(C)CC4)cnc3C2)n1 | -13.05

Structure (SMILES) | Percent Effect [%]
O=C(NC1CCCN(c2ccc(OC(F)F)cc2)C1)c1ccon1 (configuration not stated) | 12.05
O=C(NC1(c2cccc(F)c2)CCOCC1)c1ccccn1 | 10.14
CN(C)[C@@H]1CCN(c2ncccn2)[C@H]1Cc1cccnc1.O=C(O)C(F)(F)F.O=C(O)C(F)(F)F | 5.907
Cn1cc(C2(C)CN(c3ncccc3C#N)CCO2)cn1 (configuration not stated) | -13.05
COc1cccc(CC2CN(C(=O)c3ccnn3C)CCO2)c1 (configuration not stated) | 14.16
CC(O)CNCc1ccccc1C(F)(F)F.Cl (configuration not stated) | -7.899
Cc1ccc(C(=O)N(C)CC(=O)Nc2cccc(C)n2)cn1 | -9.643
Cc1cc(CN2CCN(C(c3ccccc3)c3ccccc3)CC2)no1 | -4.667
O=C(CC1CC1)NC[C@]12COC[C@H]1CN(c1ncc(F)cn1)C2.O=C(O)C(F)(F)F | -10.91
Cc1cc(C[C@@H]2CCC[C@H]2NCc2ccccc2C)on1.O=C(O)CC(O)(CC(=O)O)C(=O)O | 135
Cc1cncc(C(=O)N2CCC(Cn3cc(-c4ccsc4)nn3)CC2)c1 | -0.4456
COCCN(C)C[C@@H]1CN(C(=O)c2cccc(C#N)c2)C[C@@H]1CO | 104.9
CC(C)(C)n1nc(C(=O)NC2CCN(CC(N)=O)CC2)cc1C1CC1 | 128.2
COCC(NC(=O)c1cc[nH]n1)c1cccc(C(F)(F)F)c1 (configuration not stated) | -1.057
O=C(Cc1csc(N2CCNC2=O)n1)NC1(c2ccccc2)CCC1 | 3.065
Cc1cc(C)c(CNC(=O)N2CCNC(=O)C2)c(=O)[nH]1 | -6.191
CCCOc1cc(CNC(=O)Nc2cccnc2N2CCCC2)ccn1 | 3.924
Cc1nn(C)c(Cl)c1C1CCCN1c1ncnc2sccc12 (configuration not stated) | -14.86
CCCn1ncc(CN2C[C@@H]3CCCN3C[C@@H]2Cc2ccccc2)c1C | 119.2
CC(=O)Nc1nc(CN(C)CC2CCCN2c2cccnn2)cs1 (configuration not stated) | 10.35
CSC(C)C(=O)N1CCCN(c2ncccc2C#N)CC1 (configuration not stated) | 94.48
